Source: PubChem BioAssay
Values joined by “and” are separate entries in the source; they are usually repeats but may differ in a detail not shown here. Identical values can stand only once. Active and inactive are the calls of the source.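 The calls were made as follows: active = z-score of at least 1.8 in each of two replicates, scored against plate mean and spread of sample wells; inactive = the rest.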

Experiment: viability rescue of complex I mutant cybrids, primary screen, cell-based, galactose medium, ATP luminescence (AID 1645843);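 also: positive z means more ATP and so rescue of galactose-driven cybrid death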
Settings: complex I mutant cybrid cells, 72 h, hits give high values

For `CC(C)(C)c1ccc(C(O)CCCN2CCC(C(O)(c3ccccc3)c3ccccc3)CC2)cc1` (stereo unspecified), which z-score is on record?
The z-score was -1.31 (inactive) and 0.135 (inactive).

For `O=C(NCC1CCCCN1)c1cc(OCC(F)(F)F)ccc1OCC(F)(F)F` (stereo unspecified), which z-score is on record?
Its z-score is -1.51 (inactive) and -0.39 (inactive) and 0.37 (inactive).

Which z-score does the source give for `CC(C)c1c(C(=O)Nc2ccccc2)c(-c2ccccc2)c(-c2ccc(F)cc2)n1CC[C@@H](O)C[C@@H](O)CC(=O)O` here?
The z-score was -0.8 (inactive).

For `Cc1ccc(/C(=C\CN2CCCC2)c2ccccn2)cc1`, which z-score is on record?
Its z-score is -0.245 (inactive) and -0.1 (inactive) and 0.365 (inactive).

With `Clc1ccccc1CN1CCc2sccc2C1` as the compound, how does the z-score read?
Its z-score is -1.11 (inactive) and 0.17 (inactive).

Which z-score does the source give for `C[N+]1(C)CCC(OC(=O)C(O)(c2ccccc2)C2CCCC2)C1` (stereo unspecified) here?
The z-score was 0.385 (inactive) and 0.61 (inactive).

For `CN1[C@@H]2CC(OC(=O)[C@H](CO)c3ccccc3)C[C@H]1[C@@H]1O[C@@H]12` (stereo partly specified), which z-score is on record?
The z-score was -0.01 (inactive) and 0.315 (inactive).

Which z-score does the source give for `CC(C)(C(=O)O)c1ccc(C(O)CCCN2CCC(C(O)(c3ccccc3)c3ccccc3)CC2)cc1` (stereo unspecified) here?
Its z-score is 0.205 (inactive) and 1.1 (inactive) and -0.085 (inactive).

Which z-score does the source give for `CC(C)n1c(/C=C/[C@@H](O)C[C@@H](O)CC(=O)O)c(-c2ccc(F)cc2)c2ccccc21` here?
Its z-score is -0.215 (inactive) and -1.78 (inactive).

With `CN(C)C(=N)N=C(N)N` as the compound, how does the z-score read?
The z-score was 0.78 (inactive).

For `O=C(O)c1cn(C2CC2)c2cc(N3CCNCC3)c(F)cc2c1=O`, which z-score is on record?
The z-score was 0.01 (inactive).

Which z-score does the source give for `O=S(=O)(c1cccc2cnccc12)N1CCCNCC1` here?
The z-score was -0.745 (inactive) and -1.1 (inactive).

Which z-score does the source give for `CS(=O)(=O)c1ccc([C@@H](O)[C@@H](CF)NC(=O)C(Cl)Cl)cc1` here?
The z-score was -1.65 (inactive).

Which z-score does the source give for `C[C@@H](O[C@H]1OCCN(Cc2n[nH]c(=O)[nH]2)[C@H]1c1ccc(F)cc1)c1cc(C(F)(F)F)cc(C(F)(F)F)c1` here?
Its z-score is -0.16 (inactive).

Which z-score does the source give for `NCCCC(O)(P(=O)(O)O)P(=O)(O)O` here?
Its z-score is -2.05 (inactive) and 0.675 (inactive).

For `CC1(C)[C@H](C(=O)O)N2C(=O)C[C@H]2S1(=O)=O`, which z-score is on record?
Its z-score is 0.33 (inactive).
